Assay outcomes from PubChem.
Shown are actives, neighbours in structure and some others; about 11% of the full set was active somewhere.
G9a block: blocks human histone lysine methyltransferase G9a; Q96KQ7; G9a H3K9 monomethylation, AlphaScreen, 2 h; Potency, µM (titrated, usually from 102 µM), most hits filed as inhibitors; 8.8% of 350,000 active; note: nearly all actives have a fitted effect of over 75% in size
Target sequence (Q96KQ7 913-1193 limits assumed): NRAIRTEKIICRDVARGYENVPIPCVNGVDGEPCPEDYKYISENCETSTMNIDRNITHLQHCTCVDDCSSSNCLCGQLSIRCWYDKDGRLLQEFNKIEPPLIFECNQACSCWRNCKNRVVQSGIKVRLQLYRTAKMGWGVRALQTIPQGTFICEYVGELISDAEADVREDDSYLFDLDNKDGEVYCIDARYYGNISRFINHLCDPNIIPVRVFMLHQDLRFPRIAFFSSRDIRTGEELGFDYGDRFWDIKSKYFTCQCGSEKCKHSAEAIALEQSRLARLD
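Using a bead-based AlphaScreen, monomethylated H3K9 product from 2 h room-temperature reactions (G9a 20 nM, peptide 500 nM, SAM 20 uM) was detected with 0.5 ug/mL rabbit anti-H3K9me1 antibody.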
HP1b chromo inh: HP1-beta chromodomain-methylated histone interaction inhibition | Potency, µM (titrated, usually from 114 µM), hits mostly inhibitors | 0.56% of 390,000 active | AlphaScreen HP1-beta / biotin-H3K9me3 peptide binding | AID 540317 | P83916; note: nearly all actives have a fitted effect of over 70% in size
Target sequence (P83916 whole entry, looked up): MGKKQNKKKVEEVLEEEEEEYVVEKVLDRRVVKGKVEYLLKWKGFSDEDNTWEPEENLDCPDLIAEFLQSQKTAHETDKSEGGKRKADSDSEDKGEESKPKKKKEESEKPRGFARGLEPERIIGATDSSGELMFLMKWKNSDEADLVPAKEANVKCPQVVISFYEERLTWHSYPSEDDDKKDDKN
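Compound inhibition of the preformed complex between 50 nM HP1-beta and 50 nM biotinylated H3K9me3 peptide was read by AlphaScreen. Buffer was PBS pH 7.4 with 0.01% Tween-20. Incubations ran 30 min at room temperature, with 10 ug/mL donor/acceptor beads.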
JMJD2A Tudor: blocks the human JMJD2A Tudor domain. O75164. AlphaScreen JMJD2A-Tudor / H3K4me3 peptide binding. Potency, µM (highest dose often 114 µM), most hits filed as inhibitors. 4.4% of 390,000 active; note: nearly all actives have a fitted effect of over 50% in size
VDR inh: inhibitors of human vitamin D receptor; P11473; VDR-SRC2-3 peptide fluorescence polarization, 2 h; Potency, µM, most hits filed as inhibitors; 0.93% of 400,000 active; AID 504847
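Signal is fluorescence polarization, reporting how far test compounds block the interaction of VDR with the SRC2-3 coregulator peptide after a 2 h room-temperature incubation.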
BAZ2B inh: BAZ2B (human) inhibition; Q9UIF8; AlphaScreen BAZ2B-H3K14Ac peptide displacement; Potency, µM (titrated, usually from 114 µM), usual class: inhibitors; 4.4% of 360,000 active; AID 504333; note: nearly all actives have a fitted effect of over 60% in size
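AlphaScreen displacement of biotin-H3(5-23)K14Ac peptide (50 nM final) from BAZ2B (50 nM final) in PBS pH 7.4, 0.01% Tween-20; complex preformed 30 min RT, then compounds (top 110 uM) 30 min RT, beads 20 min dark.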
PLK1 PBD block: blocks phosphopeptide binding to human PLK1 polo-box domain | P53350 | Plk1 PBD binding of FITC phosphopeptide, fluorescence polarization | Potency, µM, most hits filed as inhibitors | 2.8% of 360,000 active | AID 720504; note: series mostly up to about 57 µM; nearly all actives have a fitted effect of over 65% in size
Each line names hits and unclear results; the compound was inactive in the other large screens. Calls come from the whole dose curve; as a rule, active = well fitted curve in the direction sought with a large enough effect; inconclusive = small, poorly fitted or top-dose-only effect, or another doubt; inactive = no such curve, though single readings can be large; an effect the other way counts as inactive or inconclusive.

C=C1C([C@@]2(C)C(OC(C)=O)CC(=O)O[C@@](C)(COC(C)=O)C2CC(=O)OC)C(OC=O)C(OC(=O)C(OC(C)=O)C(C)CC)[C@]2(C)C(c3ccoc3)CC(=O)C12O (some centres undefined)	none (no result: HP1b chromo inh, JMJD2A Tudor, BAZ2B inh, PLK1 PBD block)
CCc1ccccc1N1C(=O)CC(=O)NC1=O	none
O=[N+]([O-])c1cccc(C2N3CCCN23)c1 (centres undefined)	none
[O-]/[N+](=C/c1cccnc1)c1ccc(Br)cc1	G9a block inconclusive, VDR inh 45µM, BAZ2B inh inconclusive, PLK1 PBD block 11µM
O=c1c2ccccc2nc(-c2ccco2)n1-c1ccc(Br)cc1	none
OCC(O)Cc1ccc2c(c1)OCO2 (centres undefined)	none (no result: HP1b chromo inh, JMJD2A Tudor, BAZ2B inh, PLK1 PBD block)
O=c1[nH]sc2cc(F)ccc12	G9a block 1.6µM, HP1b chromo inh inconclusive, JMJD2A Tudor 22µM, VDR inh 7.1µM, BAZ2B inh 45µM, PLK1 PBD block 3.8µM
COC(=O)C(O)(c1ccc(NC(=O)c2ccccc2)cc1)C(F)(F)F (centres undefined)	none
CC(C)c1ccc(N2C(=O)CC(=O)NC2=O)cc1	none
COc1ccc(-c2nc(CSCC(=O)N3CCN(c4ccc(F)cc4)CC3)c(C)o2)cc1	JMJD2A Tudor 50µM (no result: PLK1 PBD block)
COc1ccccc1N1C(=O)CC(=O)NC1=O	BAZ2B inh 50µM
O=C(Cc1ccccc1)OCc1ccccc1	none
CN1C[C@@H](CS(=O)(=O)N(C)C)C[C@@H]2c3cccc4c3c(cn4C)C[C@H]21	none (no result: HP1b chromo inh, JMJD2A Tudor, VDR inh, BAZ2B inh, PLK1 PBD block)
CNC(=O)Oc1ccccc1C(=O)Nc1ccccc1	none (no result: HP1b chromo inh, JMJD2A Tudor, BAZ2B inh, PLK1 PBD block)
CCn1c(O)c(/C=N/NC(=O)c2ccncc2)c(=O)[nH]c1=S	JMJD2A Tudor 71µM, BAZ2B inh 35µM
O=C(N/N=C/c1c(O)n(Cc2ccc(F)cc2)c(=S)[nH]c1=O)c1ccncc1	JMJD2A Tudor 100µM, BAZ2B inh 79µM (no result: G9a block)
S=c1[nH]nc(-c2ccco2)n1Cc1ccccc1	G9a block inconclusive, JMJD2A Tudor 7.1µM
Cc1ccc(NC2C(=O)NC(=O)NC2=O)cc1	VDR inh 14µM (no result: G9a block, BAZ2B inh)
COC(=O)CCCCC1SCC(NC(=O)c2ccccc2)C1Cl (centres undefined)	BAZ2B inh 79µM
CC(=O)[C@@]1(O)CC[C@H]2C3CCC4=CC(=O)CC[C@]4(C)C3CC[C@@]21C (some centres undefined)	none (no result: HP1b chromo inh, JMJD2A Tudor, VDR inh, BAZ2B inh, PLK1 PBD block)
O=[N+]([O-])c1cccc(CN2CCN(Cc3ccc(Br)cc3)CC2)c1	G9a block 3.5µM, HP1b chromo inh inconclusive, JMJD2A Tudor 20µM, BAZ2B inh 20µM
CCC(C)n1c(O)c(/C=N/NC(=O)c2ccncc2)c(=O)[nH]c1=S (centres undefined)	JMJD2A Tudor inconclusive, BAZ2B inh 56µM
CC(C)(C)OC(=O)N1CC[C@H]1COc1cnc[c]([Sn]([CH3])([CH3])[CH3])c1	none (no result: HP1b chromo inh, JMJD2A Tudor, BAZ2B inh, PLK1 PBD block)
CN1C2CCC1CC(OC(c1ccc(F)cc1)c1ccc(F)cc1)C2 (centres undefined)	none (no result: HP1b chromo inh, JMJD2A Tudor, BAZ2B inh, PLK1 PBD block)
O=C1NC(=O)C(Nc2ccccc2)C(=O)N1	VDR inh 25µM (no result: G9a block, BAZ2B inh)
COc1ccccc1-c1n[nH]c(=S)n1Cc1ccco1	G9a block 3.5µM, BAZ2B inh inconclusive (no result: HP1b chromo inh, JMJD2A Tudor, VDR inh, PLK1 PBD block)
CCC(C)n1c(O)c(C=NCCc2ccccc2)c(=O)[nH]c1=S (centres undefined)	none
CCC(C)n1c(O)c(/C=N/Nc2ccccc2)c(=O)[nH]c1=S (centres undefined)	G9a block 1.1µM, JMJD2A Tudor inconclusive, VDR inh inconclusive, BAZ2B inh inconclusive
CN1[C@@H]2CC[C@H]1CC(OC1c3ccccc3CCc3ccccc31)C2 (some centres undefined)	JMJD2A Tudor 79µM
Cc1ccccc1N1C(=O)CC(=O)NC1=O	G9a block 45µM
[O]=[Sb]([OH])([OH])[c]1ccccc1	VDR inh 79µM (no result: G9a block, BAZ2B inh, PLK1 PBD block)
C[C@H](CO)N1C[C@H](C)[C@@H](CN(C)C(=O)Nc2ccccc2)Oc2c(NS(=O)(=O)c3ccc(F)cc3)cccc2C1=O	none (no result: G9a block, BAZ2B inh)
S=c1[nH]nc(C2CC2)n1Cc1ccccc1	G9a block 6.3µM, JMJD2A Tudor 16µM, PLK1 PBD block inconclusive (no result: BAZ2B inh)
